We go through 14 compounds from PubChem BioAssay.

The structures appear in SMILES notation. Several values for one entry are separate records, joined by “and”; a condition that tells them apart may be missing. Equal entries are not always repeated. Activity calls are given as the source filed them. Rule as the data show it, unless noted: active = inhibition above about 80%; inactive = the rest.

The target in test [1] is NAD(+) hydrolase SARM1 (Homo sapiens) (UniProt Q6SZW1). Put plainly: blocking NAD cleavage by SARM1 SAM-TIR – cell lysate, NAD-Glo luminescence (AID 1508614;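 active = compound whose remaining NAD level is above about 45 nM, limit read from the data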;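 also: higher remaining NAD means stronger inhibition of SARM1 NADase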). The settings on record: SAM-TIR HEK293T lysate NADase, at 1 µM, stronger effect = higher value.
In test [2] the target is Mitogen-activated protein kinase 7 (Homo sapiens) (UniProt Q13164). Put plainly: Gal4-ERK5 driven luciferase induction – cell-based, HTS, primary screen (AID 1508626;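 active = luciferase signal above three times the same-plate solvent-only control wells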;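 also: luciferase driven by Gal4-ERK5 fusion binding five Gal4 sites before minimal TATA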). The settings on record: HeLa Gal4-ERK5 transactivation, 18 h, at 5 µM, stronger effect = higher value.
Test [3] in a line: growth inhibition, single agents and combos, LFS_MB_1R, cell-based, cisplatin or BGB combos, synergistic combos for chromothripsis tumors (AID 1671452).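 Also: cells exposed for 96 hours before readout.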 The note with it: LFS_MB_1R medulloblastoma cells, stronger effect = higher value.
Test [4] can be described thus: growth inhibition, single agents and combos, CRL2098, cell-based, BGB or cisplatin IC20 combos, synergistic combos for chromothripsis tumors (AID 1671454).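 Also: cells exposed for 96 h before readout; 0% = vehicle DMSO and 100% = killing by high DMSO.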 The note with it: CRL2098 osteosarcoma cells, drug combinations, stronger effect = higher value.
Test [5] in a line: growth inhibition, single agents and combos, HD-MB03, cell-based, BGB or cisplatin IC20 combos, synergistic combos for chromothripsis tumors (AID 1671455; in the data active = inhibition above about 83%;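 also: 0% = vehicle DMSO and 100% = high DMSO as cytotoxic control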). The note with it: HD-MB03 medulloblastoma cells, stronger effect = higher value.
Test [6] is described as follows: growth inhibition, single agents and combos, UWB1.289, cell-based, BGB or cisplatin combos, synergistic combos for chromothripsis tumors (AID 1671456).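 Also: cells exposed to compound for four days; 0% = vehicle DMSO and 100% = killing by high DMSO.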 The settings on record: UWB1.289 ovarian carcinoma cells, stronger effect = higher value.
Test [7] can be described thus: growth inhibition, single agents and combos, LFS_MB_2R, cell-based, cisplatin combos, synergistic combos for chromothripsis tumors (AID 1671457).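 Also: cells exposed to compound for four days before readout.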 The note with it: LFS_MB_2R medulloblastoma cells, stronger effect = higher value.
Test [8] can be described thus: UWB1.289_BRCA1 ovarian cancer growth, cell-based, BGB or cisplatin combinations (AID 1671459). The settings on record: UWB1.289 BRCA1 ovarian carcinoma, drug combinations, stronger effect = higher value.
The nature of test [9]: drug combination toxicity in non-malignant astrocytes – cell-based, BGB or cisplatin IC20 combos, cytotoxicity control for chromothriptic childhood tumor combination screen (AID 1671460).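 Also: cells exposed to compounds for 96 hours before viability readout; 0% = vehicle and 100% = killing control.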 The note with it: Human astrocytes, viability inhibition, drug combinations, at 0.5 µM, stronger effect = higher value.
Test [10] is described as follows: CRL1545 cell growth, single agent and combined, cisplatin and BGB IC20 combos (AID 1671464).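 Also: cells exposed to compound for 96 hours before readout; 0% = vehicle DMSO and 100% = high DMSO killing control.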 The note with it: CRL1545 osteosarcoma cells, stronger effect = higher value.
A short description of test [11]: galactose survival enhancers in mitochondrial complex I cybrids – cell-based, galactose medium, ATP luminescence, primary screen (AID 1645843;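 active = z-score of at least 1.8 in each of two replicates, scored against plate mean and spread of sample wells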;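 also: positive z means more ATP and so rescue of galactose-driven cybrid death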). The settings on record: complex I mutant cybrid cells, 72 h, stronger effect = higher value.
Test [12] can be described thus: liver-stage malaria parasite load reduction – cell-based, known kinase inhibitor set, luminescence, hepatoma host viability (AID 624392; call rule not given here;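 also: infected cells incubated roughly two days before readout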). The settings on record: Plasmodium liver stage in hepatoma cells, luciferase luminescence, concentration not given here; liver cell % of control: measured here: host liver cell viability; parasite % of control: stronger effect = lower value.

Test [13] is described as follows: compounds altering viability of human ES cells (AID 493140; call rule not given here;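 also: cells exposed to compounds for four days before counting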). The settings on record: human embryonic stem cell survival screen; stronger effect = higher value.
The nature of test [14]: P. berghei load reduction in hepatocytes – cell-based, HepG2, luciferase luminescence, HepG2 viability, primary screen (AID 624349; in the data active = parasite load remaining mostly below about 12%, no sharp cut-off; inactive = mostly above about 10%;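 also: 100% = mean of DMSO negative control wells on the same plate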). The note with it: P. berghei liver stage in HepG2, luciferase luminescence, concentration not given here; parasite load remaining: stronger effect = lower value; viability: measured here: HepG2 viability without parasites.
Test [15] can be described thus: chitosan synthesis blockers in C. neoformans – flow cytometry, Cibacron Brilliant Red staining (AID 1347148; call rule not given here;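 also: compound exposure lasted three days at 37 degrees C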). The settings on record: Cryptococcus neoformans chitosan, stronger effect = lower value; at 10 µM unless noted.
Test [16] deals with Hepatitis C virus NS3 helicase. The experiment in a line: blockers of NS3h binding to ssDNA – biochemical, fluorescence polarization, LOPAC1280 library, primary screen (AID 687035; in the data active = inhibition above about 37%). The note with it: Purified HCV NS3 helicase, Cy5-dT15 ssDNA binding fluorescence polarization; stronger effect = higher value; concentration not given here. Background: Fluorescence polarisation rises when a labelled molecule tumbles more slowly, as on binding a larger partner.

Test [17] in a line: compounds altering Cy5-DNA-NS3h complex signal – biochemical, LOPAC1280, artefact control for HCV NS3 helicase inhibitor project (AID 687037; call rule not given here). The note with it: Cy5-DNA-NS3h complex fluorescence interference counterscreen. A general note: The purpose of a counterscreen is to sort out artefacts and off-target activity.
Test [18] can be described thus: blockers of cellular phospholipid synthesis – cell-based, LOPAC library, screen 4, primary screen (AID 1347384; call rule not given here). The note with it: animal cells, phospholipid biosynthesis inhibition screen; at 10 µM.
The nature of test [19]: compounds altering circadian rhythm period length – cell-based, LOPAC library, luminescence reporter (AID 2774; call rule not given here;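 also: values are relative to mean of DMSO wells on each plate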). The settings on record: circadian reporter cells, at 7 µM, actives lie on both sides.
Setting [20] is: measured here: combination with BGB IC40, at 0.05 µM.
[21] abbreviates: measured here: combination with cisplatin, at 0.5 µM.
Setting [22] is: measured here: combination with cisplatin, at 5 µM.
[23] abbreviates: measured here: combination with BGB at IC20, at 0.5 µM.
[24] abbreviates: measured here: combination with cisplatin at IC20, at 0.5 µM.
Setting [25] is: measured here: combo with BGB at IC20, at 0.5 µM.
[26] abbreviates: measured here: combo with cisplatin at IC20, at 0.5 µM.
The mark [27] stands for this setting: measured here: inhibition with BGB combination, at 0.05 µM.
[28] abbreviates: measured here: inhibition with cisplatin combination, at 0.05 µM.
Setting [29] is: BGB combination, concentration series, at 5 µM.
[30] abbreviates: cisplatin combination, concentration series, at 5 µM.
Where [31] appears, read: measured here: combo with BGB IC20.
Where [32] appears, read: measured here: combo with cisplatin IC20.
[33] abbreviates: measured here: with BGB IC20 combination, at 0.5 µM.
Where [34] appears, read: measured here: with cisplatin IC20 combination, at 0.5 µM.

Chain of Mitogen-activated protein kinase 7 (Homo sapiens) (Q13164 whole entry, looked up, the tested form may be a part): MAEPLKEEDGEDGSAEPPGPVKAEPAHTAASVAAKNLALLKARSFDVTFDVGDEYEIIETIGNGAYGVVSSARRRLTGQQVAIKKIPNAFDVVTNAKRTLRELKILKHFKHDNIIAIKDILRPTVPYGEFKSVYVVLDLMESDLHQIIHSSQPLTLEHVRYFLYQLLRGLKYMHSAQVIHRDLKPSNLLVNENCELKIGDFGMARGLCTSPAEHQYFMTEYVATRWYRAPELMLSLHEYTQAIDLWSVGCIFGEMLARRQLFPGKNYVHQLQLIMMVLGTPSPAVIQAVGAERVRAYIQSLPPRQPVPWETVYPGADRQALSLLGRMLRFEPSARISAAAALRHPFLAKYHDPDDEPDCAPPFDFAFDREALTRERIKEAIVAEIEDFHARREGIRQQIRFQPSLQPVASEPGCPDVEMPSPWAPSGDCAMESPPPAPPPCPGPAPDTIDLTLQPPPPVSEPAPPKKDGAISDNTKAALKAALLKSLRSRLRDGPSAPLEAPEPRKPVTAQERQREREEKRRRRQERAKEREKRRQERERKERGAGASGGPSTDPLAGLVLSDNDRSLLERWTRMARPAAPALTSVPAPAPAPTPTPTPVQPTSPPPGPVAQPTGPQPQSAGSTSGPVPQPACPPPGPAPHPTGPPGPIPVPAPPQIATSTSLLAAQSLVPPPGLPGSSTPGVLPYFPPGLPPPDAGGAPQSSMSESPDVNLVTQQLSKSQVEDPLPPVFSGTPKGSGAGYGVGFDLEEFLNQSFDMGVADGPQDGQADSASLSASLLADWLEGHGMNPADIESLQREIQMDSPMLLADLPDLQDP
Chain of NAD(+) hydrolase SARM1 (Homo sapiens) (Q6SZW1 whole entry, looked up, the tested form may be a part): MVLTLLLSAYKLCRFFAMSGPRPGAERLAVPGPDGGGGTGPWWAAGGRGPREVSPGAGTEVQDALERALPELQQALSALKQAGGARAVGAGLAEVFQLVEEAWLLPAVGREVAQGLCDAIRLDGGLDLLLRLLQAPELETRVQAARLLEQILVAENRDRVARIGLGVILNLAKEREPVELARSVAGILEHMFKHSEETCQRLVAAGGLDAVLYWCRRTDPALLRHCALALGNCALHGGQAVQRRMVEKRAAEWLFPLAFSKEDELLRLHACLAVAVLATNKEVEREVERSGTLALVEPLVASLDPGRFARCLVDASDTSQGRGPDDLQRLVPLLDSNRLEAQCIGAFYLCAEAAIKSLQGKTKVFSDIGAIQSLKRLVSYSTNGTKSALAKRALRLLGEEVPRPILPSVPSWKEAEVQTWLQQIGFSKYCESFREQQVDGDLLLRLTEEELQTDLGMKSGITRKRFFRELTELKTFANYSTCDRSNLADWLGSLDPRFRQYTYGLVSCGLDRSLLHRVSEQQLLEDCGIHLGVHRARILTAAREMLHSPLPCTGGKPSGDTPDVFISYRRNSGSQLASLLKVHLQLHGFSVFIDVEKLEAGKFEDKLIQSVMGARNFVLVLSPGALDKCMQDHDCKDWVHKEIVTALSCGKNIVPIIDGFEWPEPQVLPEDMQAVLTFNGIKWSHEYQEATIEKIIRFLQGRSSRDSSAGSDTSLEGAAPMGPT

For `CO[C@H]1/C=C/O[C@@]2(C)Oc3c(C)c(O)c4c(O)c(c5c(nc6cc(C)ccn65)c4c3C2=O)NC(=O)/C(C)=C\C=C\[C@H](C)[C@H](O)[C@@H](C)[C@@H](O)[C@@H](C)[C@H](OC(C)=O)[C@@H]1C`, the remaining NAD in test [1] was 10 nM (inactive). Also, the luciferase signal in [2] was 32 AU (inactive).
`CN1CCc2c(c3ccccc3n2Cc2ccc(C(=O)NO)cc2)C1`: the inhibition in test [3] (at 0.5 µM) is -13.1% (inactive); in [3] (setting [20]), -12% and -15.8%; in test [3] (setting [21]), -23.4% and -23.9%; in test [3] (setting [22]) it was -0.081% and -53.5%; in [4] (at 0.5 µM), 21.5% (inactive) and -46.3% (inactive); in [4] (setting [23]) it was -14.9% and -43.1%. Further, the inhibition in test [4] (setting [24]) is 34.9% and -68.1%; in test [5] (at 0.5 µM) it was -1.98% (inactive) and 0.91% (inactive); in test [5] (setting [25]), -6.31% and -10.4%; in test [5] (setting [26]), 1.42% and 11.7%; in test [6] (at 0.5 µM), 1.69% (inactive) and 0.65% (inactive); in test [6] (setting [27]), -1.11% and -13.8%. Besides, the inhibition was 3.47% and 1.13% in test [6] (setting [28]); -14.9% (inactive) and -18.4% (inactive) in [7] (at 0.5 µM); -17.1% and -16.5% in test [7] (setting [21]); -17.1% and 0.035% in test [7] (setting [22]); 19.3% and 22.8% in test [8] (setting [29]); -0.05% (inactive) and 2.69% (inactive) in test [8] (at 0.5 µM). Moreover, the inhibition in [8] (setting [30]) was 23.3% and 11.9%; in test [9], -0.01% (inactive) and -0.33% (inactive); in [9] (setting [31]), 5.22% and 4.02%; in [9] (setting [32]), -7.05% and -4.68%; in [10] (at 0.5 µM) it was 17% (inactive) and -23.2% (inactive); in test [10] (setting [33]), -9.72% and -7.89%. For the same compound, the inhibition is 29.2% and -33% in test [10] (setting [34]); -10.6% and -2.77% in test [10] (single agent, at 0.05 µM); 6.01% and -28.9% in [10] (single agent, at 5 µM).
Regarding `O=C(O)CCCc1c[nH]c2ccccc12`, in test [11], the z-score was 1.11 (inactive).
As for `CN(C)CC(C)(C)CNc1nn2c(-c3ccccc3)nnc2cc1C1CCC1`, in test [12], the liver cell % of control is 58.5% and 89.5% and 101%; the parasite % of control is 54.4% (inactive) and 60.7% (inactive) and 52.9% (inactive).
Take `OCCn1cc(-c2cnc3nnn(Cc4ccc5ncccc5c4)c3n2)cn1`: in test [12], the liver cell % of control is 97.5% and 96.9% and 96.4%; the parasite % of control is 74.3% (inactive) and 94.9% (inactive) and 55.7% (inactive).
Take `CC[C@H](CO)Nc1nc(NCc2ccccc2)c2ncn(C(C)C)c2n1`: the survival in [13] is 75.1 (inactive). For the same compound, in test [14], the parasite load remaining is 29.6% (inactive) and the viability was 68.3%.
Take `C[C@H]1[C@H](C)CC[C@]2(C(=O)O)CC[C@]3(C)C(=CC[C@@H]4[C@@]5(C)C[C@@H](O)[C@H](O)[C@@](C)(CO)[C@@H]5CC[C@]43C)[C@H]12`: the luciferase signal in test [2] is 36 AU (inactive).
For `Cc1cccc(-c2[nH]c(C(C)(C)C)nc2-c2ccc3c(c2)OCO3)n1`, in [14], the parasite load remaining is 33.2% (inactive) and the viability worked out at 61.8%.
With `O=C(c1cc(Cc2n[nH]c(=O)c3ccccc23)ccc1F)N1CCN(C(=O)C2CC2)CC1`, the inhibition in test [3] (at 0.5 µM) is 0.5% (inactive) and -18.6% (inactive); in test [3] (setting [20]), 4.09% and -28.6%; in test [3] (setting [21]), -5.89% and -28.2%; in test [3] (setting [22]) it was 10.2% and -13.4%; in [4] (at 0.5 µM), -22.2% (inactive) and -52% (inactive); in test [4] (setting [23]), -38.6% and -22.3%. Moreover, the inhibition in test [4] (setting [24]) is 8.08% and -53.7%; in [5] (at 0.5 µM), 0.63% (inactive) and 3.05% (inactive); in test [5] (setting [25]), -2.67% and 1.02%; in test [5] (setting [26]), 5.32% and 12.9%; in test [6] (at 0.5 µM) it was 3.95% (inactive) and -1.88% (inactive); in [6] (setting [27]) it was -15.9% and -18%. The inhibition is -0.831% and -12.7% in test [6] (setting [28]); -13.1% (inactive) and -23.1% (inactive) in test [7] (at 0.5 µM); -6.19% and -20.5% in test [7] (setting [21]); -14.1% and -19.5% in [7] (setting [22]); 15.2% and -17.7% in test [8] (setting [29]); 3.2% (inactive) and -8.35% (inactive) in test [8] (at 0.5 µM). For the same compound, the inhibition in test [8] (setting [30]) was 8.98% and -4%; in test [9], 4.09% (inactive) and -6.96% (inactive); in test [9] (setting [31]) it was 0.597% and -11.9%; in test [9] (setting [32]) it was 7.1% and 3.7%; in test [10] (at 0.5 µM), 11% (inactive) and 18.2% (inactive); in test [10] (setting [33]) it was 2.64% and 8.45%. In addition, the inhibition was 15.2% and 23.1% in test [10] (setting [34]); 8.77% and 29.2% in test [10] (single agent, at 0.05 µM); 44.7% and 52.9% in [10] (single agent, at 5 µM).
`Cc1ccc2c(c1)C(=O)[C@]1(O)CCN(c3ccccc3)C1=N2`: in [15], the fold fluorescence was 7.57 [at 171 µM] (inactive).
On to `Cc1cccc(-c2[nH]c(C(C)(C)C)nc2-c2ccc3nccnc3c2)n1`, for which, in [16], the inhibition was -3% (inactive). In addition, in test [17], the fluorescence ratio (interference) is 1 (inactive). Also, the outcome in test [18] was inactive. The z-score in test [11] was -1.01 (inactive).
As for `O=c1c(O)c(-c2cc(O)c(O)c(O)c2)oc2cc(O)cc(O)c12`, in test [19], the period change was -0.075 h (inactive). The survival in test [13] was 2.42 (inactive). For the same compound, in [14], the parasite load remaining is 81.9% (inactive) and 74.4% (inactive); the viability was 106% and 74.8%. In addition, the inhibition in [16] was 8% (inactive). Also, the fluorescence ratio (interference) in [17] is 1 (inactive). Further, in test [18], the call was inactive. Besides, the z-score in [11] was -1.22 (inactive).
Take `CC(=O)OC1C(C)OC(Oc2c(-c3ccc(O)cc3)oc3cc(O)cc(O)c3c2=O)C(O)C1OC(C)=O` (centres undefined): in test [14], the parasite load remaining is 29.8% (inactive) and the viability turned out to be 85%.
On to `Cc1cn(-c2cc(NC(=O)c3ccc(C)c(Nc4nccc(-c5cccnc5)n4)c3)cc(C(F)(F)F)c2)cn1`, for which, in test [12], the liver cell % of control was 96.6% and 104% and 98.4%; the parasite % of control was 40.6% (inactive) and 49.1% (inactive) and 89.8% (inactive).

Usually inhibition stands for the change of the read-out against control, counted positive when it falls. What is called viability is a read-out of living cells in per cent, often relative to untreated cells.
